High-throughput results (PubChem BioAssay)
Shown are actives, neighbours in structure and some others; about 4.6% of the full set was active somewhere.
D1 agonist: Allosteric Agonists of the Human D1 Dopamine Receptor: qHTS. HEK293 T-REx D1 cells, calcium flux, agonist mode. D(1A) dopamine receptor (Homo sapiens), P21728. hit rate 1% among 360,000. activation, % at 2 µM. AID 504660, 2011
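Agonism was scored from calcium flux recorded over 180 s (1 read/s) after pintool compound addition, following a 10-cycle baseline. Cells were inducible force-coupled HEK293 TREx D1, plated overnight at 30 C and loaded with no-wash calcium dye.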
TRHR enhancer: qHTS for Small Molecule Agonists and Allosteric Enhancers of Human TRH Receptor: Primary Screen for Enhancers; Thyrotropin-releasing hormone receptor (Homo sapiens), P34981; TRHR cells, fluo-8 calcium fluorescence, EC20 TRH enhancement; enhancement, % at 2 µM; hit rate 0.66% among 360,000; in the data active = enhancement above about 30%
Target sequence (P34981 whole entry, looked up): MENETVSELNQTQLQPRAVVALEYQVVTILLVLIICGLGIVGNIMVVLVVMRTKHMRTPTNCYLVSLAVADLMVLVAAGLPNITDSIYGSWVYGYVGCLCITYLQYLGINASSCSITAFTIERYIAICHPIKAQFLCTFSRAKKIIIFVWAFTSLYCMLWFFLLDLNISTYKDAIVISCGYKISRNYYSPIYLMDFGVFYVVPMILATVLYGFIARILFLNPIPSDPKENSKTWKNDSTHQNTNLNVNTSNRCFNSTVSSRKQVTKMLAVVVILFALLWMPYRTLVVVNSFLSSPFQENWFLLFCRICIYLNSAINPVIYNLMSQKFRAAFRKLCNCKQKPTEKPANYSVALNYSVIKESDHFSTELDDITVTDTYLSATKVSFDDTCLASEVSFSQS
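TRHR-expressing cells loaded with fluo-8 calcium dye were read kinetically (ex 480/em 530) during compound addition, then stimulated with an EC20 of TRH (10 nM final). Enhancement of the Gq-mediated intracellular calcium response was scored.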
D1 potentiator: Potentiators of Human D1 Dopamine Receptor: qHTS; potentiation, % at 10 µM; HEK293 TREx D1 cells, calcium flux, dopamine EC20 potentiation; D(1A) dopamine receptor (Homo sapiens), P21728; hit rate 0.036% among 360,000; AID 504651, 2011; in the data active = potentiation above about 30%
D1 antag: Antagonist of Human D 1 Dopamine Receptor: qHTS | D(1A) dopamine receptor (Homo sapiens), P21728 | HEK293 TREx D1 cells, calcium flux, dopamine EC80; active compounds read low | activity change, negative = inhibition, % at 10 µM | hit rate 3.2% among 360,000 | AID 504652, 2011; in the data active = activity change below about -30%
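Cells carrying a force-coupled, tetracycline-inducible human D1 receptor report calcium flux. Each well gets a 10 s baseline, compound with 180 s monitoring, then an EC80 dopamine stimulus with a second 180 s kinetic read.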
TRHR ag: qHTS for Small Molecule Agonists and Allosteric Enhancers of Human TRH Receptor: Primary Screen for Agonists; AID 493084, 2011; hit rate 0.18% among 360,000; Thyrotropin-releasing hormone receptor (Homo sapiens), P34981; activation, % at 2 µM; TRHR cells, calcium flux fluo-8, FDSS agonist mode
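Read-out: compound-evoked intracellular calcium rise in TRHR cells, fluo-8 dye, kinetic FDSS fluorescence at 1 s/cycle following a 10-cycle baseline. Cells cultured overnight before dye loading (30 min–1.5 h, RT).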
A number is an active result; . = inactive. Rule as the data show it, unless noted: active = activation above about 30%; inactive = the rest.

SMILES | D1 agonist | TRHR enhancer | D1 potentiator | D1 antag | TRHR ag
O=C(COC(=O)c1cc(-c2ccccc2)nc2ccccc12)Nc1ccc2c(c1)OCO2 | . | . | . | -42 | .
CCN(CC)c1ccc2cc(C=O)c(=O)oc2c1 | 186.8 | . | . | . | 116.2
COc1cc(O)c(C(CCN2CCOCC2)c2ccc(N(C)C)cc2)c(OC)c1 (stereo unspecified) | . | . | . | . | .
COc1cccc(N2CN(CCc3ccccc3)CNC2=S)c1 | . | . | . | -30 | .
Cc1ccc(S(=O)(=O)NCC(=O)N(CC(=O)NCc2ccco2)C2CCCC2)cc1 | . | . | . | -38 | .
COc1ccc(C2NCCc3c2[nH]c2ccccc32)cc1CN1CCc2cc(OC)c(OC)cc2C1C (stereo unspecified) | 36 | . | . | -54 | .
CN(C)CCNC(=O)COc1ccc(C23CC4CC(CC(C4)C2)C3)cc1 | 32.6 | . | . | . | .
CN1/C(=C\C=O)C(C)(C)c2ccccc21 | . | . | . | . | .
Cc1ccccc1NC(=O)c1sc2nc(-c3ccncc3)ccc2c1N | 48 | . | . | . | .
Cc1ccc(S(=O)(=O)NCCC(=O)N2CCN(c3cccc(Cl)c3)CC2)cc1C | . | . | . | -30 | .
CCOC(=O)c1ccccc1NC(=O)c1cc2c(s1)-c1ccccc1SC2 | . | . | . | -45 | .
CC(=O)N1N=C(c2cccc(Cl)c2)OC1c1ccc(C(C)C)cc1 (stereo unspecified) | . | . | . | . | .
COc1cccc(N2CC(NS(=O)(=O)c3ccc4ccccc4c3)CC2=O)c1 (stereo unspecified) | 31.2 | . | . | . | .
CC(=O)c1ccc(N2CCN(C(=S)Nc3cccc(Cl)c3)CC2)cc1 | . | . | . | -37 | .
O=C(CSc1ncc(S(=O)(=O)c2ccc(Cl)cc2)c(=O)[nH]1)Nc1ccc2c(c1)OCCO2 | . | . | . | . | .
O=C(N/N=C\c1ccc(-c2ccccc2[N+](=O)[O-])o1)C1COc2ccccc2O1 (stereo unspecified) | . | . | . | -36 | .
CCc1ccc(NC(=O)NCC2CCN(Cc3cccc(Cl)c3)CC2)cc1 | 36.2 | . | . | -36.5 | .
CCCCC1CCC(C(=O)N2CC(=O)Nc3ccc(Br)cc3C2c2ccc(F)cc2)CC1 (stereo unspecified) | . | . | . | . | .
CC(CN1C(C)CCCC1C)OC(=O)c1ccc(F)cc1 (stereo unspecified) | . | . | . | . | .
CC(C)NC(=O)Cn1ccc2cc(S(=O)(=O)N3CCCCCC3)ccc21 | . | . | . | . | .
O=C(NCCCN1CCN(c2ccccc2F)CC1)C1CCN(S(=O)(=O)N2CCOCC2)CC1 | . | . | . | -88 | .
O=C(CC1C(=O)NCCN1Cc1c(F)cccc1Cl)NCCCN1CCCC1=O (stereo unspecified) | . | . | . | -39 | .
C/C(=N\NC(=O)COc1ccc([N+](=O)[O-])cc1)c1ccco1 | . | . | . | . | .
COc1cccc(-c2cc(C(=O)Nc3c(C)nn(Cc4ccccc4Cl)c3C)no2)c1 | . | . | . | . | .
Clc1ccc(-c2cnc(Oc3ccccc3)nc2)cc1 | . | . | . | . | .
SMILES | D1 agonist | TRHR enhancer | D1 potentiator | D1 antag | TRHR ag
COc1ccc(OC)c(NC(=O)COC(=O)c2ccc(S(=O)(=O)N3CCOCC3)cc2)c1 | . | . | . | -51 | .
COc1ccc(NC(=O)CN2CCN(c3nc(-c4cccc(OC)c4)cs3)CC2)cc1 | . | . | . | -36.5 | .
Cc1ccc(-n2nc(CO)c(C(=O)NCCCCc3ccccc3)n2)cc1C | . | . | . | . | .
O=C(Nc1ccc(Cc2ccncc2)cc1)c1ccc(S(=O)(=O)N2CCCC2)cc1 | . | . | . | -39 | .
COC(=O)CN1C(c2cccc(Cl)c2)=Nc2ccc(Cl)cc2C1c1ccccc1 (stereo unspecified) | . | . | . | . | .
COc1ccc(/C=N/NC(=O)c2nnn(-c3nonc3N)c2-c2cccc(OC)c2)cc1 | 99 | . | . | . | .
